Experimental findings from PubChem BioAssay AID1508636 (National Center for Advancing Translational Sciences (NCATS), 2021) are described below.

Inconclusive results are not listed. Values without a mark were called inactive. Activity calls are given as the source filed them. Calls come from the whole dose curve; as a rule, active = well fitted inhibition curve with a large enough effect; inconclusive = small, poorly fitted or top-dose-only effect; inactive = flat fitted curve, though single readings scatter. Where a SMILES comes first, the peptide text is derived from it. [ ]: non-standard residue; d: D form. The star is where a group is joined. Cbz = O=C(OCc1ccccc1)*; Nva = CCC[CH](N)C(=O)O

The target in this assay is ATP-dependent translocase ABCB1 (Homo sapiens) (UniProt P08183). Description: qHTS for characterization and localization of zebrafish homologs of the human ABCB1 multidrug transporter: P-gp overexpressing MDR-19 cells. The settings on record: MDR-19 cells overexpressing P-gp, CellTiter-Glo luminescence viability, 72 h; series mostly up to 46.1 µM; activity change, negative = inhibition: at the top concentration. The procedure, abridged: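 Empty-vector, P-gp-overexpressing MDR-19 and zebrafish abcb4- or abcb5-transfected cells were exposed to ~90 P-gp substrates at varying concentrations for 72 h at 37C. Viability was read by CellTiter-Glo luminescence; cytotoxic meant inhibitory curve class, >50% maximal response and AC50 < 10 uM.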
Sequence of ATP-dependent translocase ABCB1 (Homo sapiens) (P08183 whole entry, looked up): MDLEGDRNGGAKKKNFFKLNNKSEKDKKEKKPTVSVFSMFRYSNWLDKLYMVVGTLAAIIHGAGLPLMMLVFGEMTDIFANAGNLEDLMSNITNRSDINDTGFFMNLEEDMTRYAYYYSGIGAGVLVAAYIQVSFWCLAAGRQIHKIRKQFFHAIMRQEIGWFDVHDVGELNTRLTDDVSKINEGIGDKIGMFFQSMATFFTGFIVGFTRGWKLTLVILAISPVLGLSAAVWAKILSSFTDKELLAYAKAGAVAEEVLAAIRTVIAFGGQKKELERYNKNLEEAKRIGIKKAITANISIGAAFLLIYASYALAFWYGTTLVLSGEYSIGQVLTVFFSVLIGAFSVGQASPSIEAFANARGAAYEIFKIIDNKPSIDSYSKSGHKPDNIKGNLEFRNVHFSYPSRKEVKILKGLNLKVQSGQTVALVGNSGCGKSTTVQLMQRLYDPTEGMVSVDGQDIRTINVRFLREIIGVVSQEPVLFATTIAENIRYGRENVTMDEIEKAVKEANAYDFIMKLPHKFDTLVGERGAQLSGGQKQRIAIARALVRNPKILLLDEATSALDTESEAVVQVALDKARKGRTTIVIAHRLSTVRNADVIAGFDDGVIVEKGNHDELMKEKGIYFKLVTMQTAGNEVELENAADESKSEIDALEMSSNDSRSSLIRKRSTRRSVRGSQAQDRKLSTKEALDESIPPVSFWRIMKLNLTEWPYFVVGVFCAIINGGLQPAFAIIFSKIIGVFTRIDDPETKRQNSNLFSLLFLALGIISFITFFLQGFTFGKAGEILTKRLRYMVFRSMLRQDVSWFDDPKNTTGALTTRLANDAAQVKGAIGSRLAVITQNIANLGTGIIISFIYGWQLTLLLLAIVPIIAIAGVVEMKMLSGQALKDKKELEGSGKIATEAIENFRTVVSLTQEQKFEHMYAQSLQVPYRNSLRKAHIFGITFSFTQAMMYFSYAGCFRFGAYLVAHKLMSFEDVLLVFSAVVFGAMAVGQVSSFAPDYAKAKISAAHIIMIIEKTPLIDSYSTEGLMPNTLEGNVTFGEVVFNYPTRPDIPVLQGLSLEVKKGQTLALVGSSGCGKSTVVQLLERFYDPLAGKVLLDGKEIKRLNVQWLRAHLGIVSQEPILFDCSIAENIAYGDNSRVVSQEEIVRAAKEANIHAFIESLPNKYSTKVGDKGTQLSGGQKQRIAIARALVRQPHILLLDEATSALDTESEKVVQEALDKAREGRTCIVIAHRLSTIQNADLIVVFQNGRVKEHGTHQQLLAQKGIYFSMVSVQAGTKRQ
(In general: Quantitative high-throughput screening tests each substance at several concentrations.)
On to `CO[C@H]1/C=C/C=C/C=C/C[C@H](OC(=O)[C@@H](C)NC(=O)C2CCCCC2)[C@H](C)[C@@H](O)/C(C)=C/CCc2cc(O)cc(c2)NC(=O)C1`, for which the “activity change, negative = inhibition” value was -13.5% [at 15.2 µM].
For `CCN1CCN(Cc2ccc(NC(=O)Nc3ccc(Oc4cc(NC)ncn4)cc3)cc2C(F)(F)F)CC1`, the “activity change, negative = inhibition” value is 4.09%.
As for `CC(C)C[C@H](NC(=O)[C@H](CCc1ccccc1)NC(=O)CN1CCOCC1)C(=O)N[C@@H](Cc1ccccc1)C(=O)N[C@@H](CC(C)C)C(=O)[C@@]1(C)CO1`, the Potency was 0.743 µM (active).
As for `COc1cc2ncn(-c3cc(OCc4ccccc4C(F)(F)F)c(C(N)=O)s3)c2cc1OC`, the Potency was 5.4 µM (active).
For `COC[C@H](NC(=O)c1cnc(C)s1)C(=O)N[C@@H](COC)C(=O)N[C@@H](Cc1ccccc1)C(=O)[C@@]1(C)CO1`, the Potency is 0.59 µM (active).
For `CC(C)CC(=O)Nc1n[nH]c2c1CN(C(=O)C1CCN(C)CC1)C2(C)C`, the “activity change, negative = inhibition” value is -14.7%.
For the compound `C/C=C1/NC(=O)C2CSSCCC=CC(CC(=O)NC(C(C)C)C(=O)N2)OC(=O)C(C(C)C)NC1=O` (stereo not drawn), the Potency is 7.43 µM (active).
Turning to `CC1(C)CC[C@]2(C(=O)OC3OC(CO)C(O)C(O)C3O)CC[C@]3(C)C(=CCC4[C@@]5(C)CC[C@H](OC6OC(C(=O)O)C(O)C(O)C6O)C(CO)(CO)C5CC[C@]43C)[C@@H]2C1` (stereo partly drawn), the “activity change, negative = inhibition” value is 4.43% [at 15.2 µM].
Take `CCN(CCCO)CCCOc1ccc2c(Nc3cc(CC(=O)Nc4cccc(F)c4)[nH]n3)ncnc2c1`: the “activity change, negative = inhibition” value was -4.66%.
Take `C#CCN(Cc1cc2c(=O)n(C)c(CN3CCN(C)CC3)nc2cc1Cl)c1ccc(C(=O)NCc2cccnc2)cc1`: the “activity change, negative = inhibition” value is -24.7%.
Turning to `Cc1ccc(-c2ncn(-c3ccc(Nc4nccc(-c5cccc(N6CCOCC6)c5)n4)cc3)n2)cn1`, the Potency is 3.72 µM (active).
Same read-out and setting: under `CCCC(C=O)NC(=O)C(CC(C)C)NC(=O)C(CC(C)C)NC(=O)OCc1ccccc1` (stereo not drawn) (Cbz-Leu-Leu-[Nva]-aldehyde; configuration not given here) stands 4.18 µM (active); under `CC(=O)O[C@@H]1C[C@H](O)[C@@]23CO[C@@H](O)C1(C)[C@@H]2C[C@@H](O)[C@]1(C)[C@@H]3C(=O)[C@H](OC(C)=O)[C@@]2(C)[C@H](c3ccoc3)C[C@H]3O[C@]321`, 3.72 µM (active).
